# Measurements as given in PubChem BioAssay AID623911 (Vanderbilt High Throughput Screening Facility, 2012).
# The campaign covered roughly 2,100 compounds. About 770 (37%) were called active.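 Rule for the calls: active = by-eye trace score of 1 for enhancers or -1 for inhibitors, so actives lie on both sides (some results past the limit were not filed as active); inactive = score 0, or 3 fluorescent, or 4 baseline rise.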 Some of the results follow.
# Biological target: G protein-activated inward rectifier potassium channel 2 (Homo sapiens) + G protein-activated inward rectifier potassium channel 1 (Homo sapiens) (UniProt P48051+P48549)
# Sequence (P48051 whole entry, looked up): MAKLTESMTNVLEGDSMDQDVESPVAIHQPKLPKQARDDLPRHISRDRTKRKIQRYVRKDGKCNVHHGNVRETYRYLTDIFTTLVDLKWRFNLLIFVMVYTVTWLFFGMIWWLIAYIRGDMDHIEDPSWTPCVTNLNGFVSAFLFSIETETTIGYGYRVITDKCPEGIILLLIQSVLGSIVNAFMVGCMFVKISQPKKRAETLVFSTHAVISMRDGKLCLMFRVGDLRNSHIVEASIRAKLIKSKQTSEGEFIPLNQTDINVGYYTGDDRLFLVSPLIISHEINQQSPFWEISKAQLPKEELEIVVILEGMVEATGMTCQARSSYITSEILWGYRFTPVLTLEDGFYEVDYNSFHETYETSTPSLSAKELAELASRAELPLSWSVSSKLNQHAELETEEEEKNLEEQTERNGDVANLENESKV
# Sequence (P48549 whole entry, looked up): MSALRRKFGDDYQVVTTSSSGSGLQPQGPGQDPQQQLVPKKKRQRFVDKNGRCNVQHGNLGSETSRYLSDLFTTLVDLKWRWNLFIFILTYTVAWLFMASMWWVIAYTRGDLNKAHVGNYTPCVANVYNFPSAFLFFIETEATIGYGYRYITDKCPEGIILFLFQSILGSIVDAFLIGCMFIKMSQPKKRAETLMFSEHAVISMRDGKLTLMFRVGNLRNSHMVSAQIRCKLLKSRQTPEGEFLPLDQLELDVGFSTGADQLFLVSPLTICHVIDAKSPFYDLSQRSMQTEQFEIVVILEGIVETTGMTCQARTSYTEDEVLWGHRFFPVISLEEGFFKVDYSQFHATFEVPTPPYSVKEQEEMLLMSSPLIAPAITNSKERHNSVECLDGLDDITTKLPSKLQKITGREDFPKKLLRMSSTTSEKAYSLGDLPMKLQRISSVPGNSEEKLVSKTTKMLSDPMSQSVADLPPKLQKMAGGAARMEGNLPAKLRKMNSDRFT
# Assay: GIRK1/2 thallium flux modulators, retest, confirmation, cell-based, HEK293 rmGlu8/hGIRK1/2, FluoZin-2 (AID 623911)
# Conditions: HEK293 rmGlu8/hGIRK1/2, thallium flux FluoZin-2; actives lie on both sides; glutamate co-added at its EC20 level
row,Structure (SMILES),manual score
1,CC(=O)Nc1ccc(S(=O)(=O)NC(C(=O)O)C2=CCC=CC2)cc1 (stereo not given),0 (inactive)
2,Cc1cc(C(=O)N2CCN(CCc3ccccc3)CC2)no1,0 (inactive)
3,Cc1cc(C)c2nc(NC(=O)c3cc(C)on3)sc2c1,1 (active)
4,CC1CCN(C(C(=O)Nc2ccc3c(c2)OCO3)c2ccccc2)CC1 (stereo not given),-1 (active)
5,COc1cc(-c2nnc(CSc3nc4ccccc4s3)o2)cc(OC)c1OC,-0.5 (inactive)
6,CC1CC(=S)Nc2ccccc2N1Cc1ccccc1 (stereo not given),0 (inactive)
7,COc1cc(OC)cc(C(=O)NC(=S)NCCc2ccccc2)c1,0 (inactive)
8,O=C(COc1ccccc1F)NC1CCN(Cc2ccccc2)CC1,0 (inactive)
9,CCc1ccc(C2=NN(c3ccc(S(N)(=O)=O)cc3)C(c3ccc(F)cc3)C2)cc1 (stereo not given),0 (inactive)
10,Brc1ccc(-c2nnc3c4ccccc4nc(N4CCOCC4)n23)cc1,0 (inactive)
11,O=C1c2cccc3c(O)ccc(c23)C(=O)N1Cc1ccccc1,3 (inactive)
12,COc1cc(/C=C2\S/C(=N/S(=O)(=O)c3ccc(C)cc3)NC2=O)c([N+](=O)[O-])cc1OC,0 (inactive)
13,CCc1nc2cc(Cl)c(Cl)cc2[nH]1,1 (active)
14,O=S(=O)(c1ccc(-c2nnc(SCc3nnc(-c4ccccc4)o3)o2)cc1)N1CCCC1,0 (inactive)
15,COc1ccccc1-n1cnnc1SCC(=O)c1cc(C)n(Cc2cccs2)c1C,-1 (active)
16,S=C1Nc2cc(Cl)ccc2Sc2ccccc21,0.5 (inactive)
17,Clc1ccc2c(c1)C(N1CCNCC1)Cc1ccccc1S2 (stereo not given),-1 (active)
18,COc1cc(CNCCc2c[nH]c3ccccc23)ccc1OCc1ccc(F)cc1,-1 (active)
19,COc1cc(OC)cc(-c2nnc(Nc3nc4c(F)cccc4s3)o2)c1,0 (inactive)
20,Cc1cccn2c(=O)c3cc(C#N)c(=NC(=O)c4cccnc4)n(CC4CCCO4)c3nc12 (stereo not given),3 (inactive)
21,CCCCn1c(=S)[nH]c2c(oc3ccc(Cl)cc32)c1=O,1 (active)
22,Cn1cc(S(=O)(=O)Nc2ccc(F)cc2F)c(=O)n(C)c1=O,0 (inactive)
23,Cc1nc(SC2CCOC2=O)c2c(C)c(C)sc2n1 (stereo not given),1 (active)
24,O=c1[nH]c(SCc2ccccc2Cl)nc2c1CCCC2,0 (inactive)

row,Structure (SMILES),manual score
1,Cc1ccc(-c2nc3ccccc3o2)cc1NC(=S)NC(=O)c1cc2ccccc2o1,0 (inactive)
2,CCOC(=O)Cn1c(=N)n(CCOc2cccc(C)c2)c2ccccc21,-1 (active)
3,CCS(=O)(=O)Nc1ccc(-c2nnc(SCC(=O)c3ccc(NC(C)=O)c(OC)c3)o2)cc1,0 (inactive)
4,Cc1ccc(C)c(NC(=S)NNC(=O)c2csc3c2CCCC3)c1,1 (active)
5,CN=c1scc(-c2cccs2)n1/N=C/c1ccc(O)c(O)c1O,0 (inactive)
6,Cc1ccccc1OCC(=O)Nc1ccccc1N1CCOCC1,-1 (active)
7,O=C(/C=C/c1ccccc1)NC(NC(=S)Nc1cccc(Cl)c1)C(Cl)(Cl)Cl (stereo not given),1 (active)
8,CCCN(CCC)CCNC(=O)C(NS(=O)(=O)c1ccc2c(c1)CCC(=O)N2)c1ccccc1 (stereo not given),0 (inactive)
9,CCCCOc1ccccc1C1C(C(=O)OC)=C(C)N(C)C(C)=C1C(=O)OC,-1 (active)
10,CSc1nc2ccccc2cc1/C=C(\C#N)c1cccc(C)c1,0 (inactive)
11,C/C(=N\NC(=S)NC(C)C)c1ccc(Cl)s1,1 (active)
12,Cc1ccc(C)c(Nc2c([N+](=O)[O-])cc(C(=O)N3CC(=O)Nc4ccccc43)cc2[N+](=O)[O-])c1,0 (inactive)
13,S=C1NC(c2ccccc2)=NCN1c1ccc(Cl)cc1,0.5 (inactive)
14,CC(C)c1ccc(-n2cccc2/C=C2/C(=N)N3C=CSC3=NC2=O)cc1,0 (inactive)
15,Cc1ccc(C(=O)NNC(=S)Nc2cccc3ccccc23)s1,0 (inactive)
16,S=C1NC2=C(CCCC2)C2(CCCCC2)N1,0 (inactive)
17,Clc1ccc(CSc2ncn(-c3ccccc3)n2)cc1,0 (inactive)
18,CC1(C)Cc2nc(NCCN3CCOCC3)c(C#N)cc2CO1,0 (inactive)
19,c1ccc(-c2nnc3ccc(N4CCCC4)nn23)cc1,0 (inactive)
20,O=C(NC(=S)N1CCN(c2ccc(F)cc2)CC1)C12CC3CC(CC(C3)C1)C2,0 (inactive)
21,CC(C)C(=O)Nc1nnn(C)n1,0 (inactive)
22,COc1ccc(C)cc1S(=O)(=O)Nc1cccc(Cl)c1Cl,0 (inactive)
23,CCCN1C(=O)/C(=C/c2ccc(C)s2)NC1=S,1 (active)
24,CCOc1ccc(NC(=O)NC23CC4CC(CC(C4)C2)C3)cc1,1 (active)

row,Structure (SMILES),manual score
1,CCCCNc1c2c3c(cccc3n(C)c1=O)C(=O)c1ccccc1-2,3 (inactive)
2,COc1ccc(CNC(=O)C(C#N)c2nc3ccccc3nc2N2CCCC2)cc1 (stereo not given),3 (inactive)
3,CCN(CC)c1ccc2cc(C(=O)NNC(=O)c3ccc(S(=O)(=O)N4CCCCC4)cc3)c(=O)oc2c1,0 (inactive)
4,COC(=O)C1=NN(C(=O)c2ccc(Cl)cc2)C(O)(c2ccccc2)C1 (stereo not given),1 (active)
5,Cc1ccc(NC(=S)c2nc3ccccc3[nH]2)cc1,1 (active)
6,C/C(=N\NC(=O)c1ccccc1O)c1ccc(Br)s1,0.5 (inactive)
7,CSc1ccccc1NC(=O)Nc1ccccc1,1 (active)
8,COc1ccc(OCC(=O)NNC(=O)C(=O)Nc2ccc(C)cc2)cc1,1 (active)
9,CCCOc1ccc(C(=O)NNC(=S)NC(=O)CC)cc1,1 (active)
10,CSc1nc(Sc2ccccc2)c2ccccc2n1,0 (inactive)
11,S=C(NCc1ccc(Cl)cc1Cl)Nc1ccccc1,1 (active)
12,COc1ccc(NC(=O)C(=O)NNC(=O)c2cccs2)cc1,1 (active)
13,CCOC(=O)CC1=C(C(=O)OCC)C(c2cccs2)C(C#N)=C(N)O1 (stereo not given),0 (inactive)
14,Cc1cccn2c(=O)c(/C=N/O)c(N3CCCC3)nc12,0 (inactive)
15,Cc1conc1NC(c1cccs1)c1ccc2cccnc2c1O (stereo not given),0 (inactive)
16,O=C(O)C1C2C=CC3(CN(C4CCCC4)C(=O)C13)O2 (stereo not given),0 (inactive)
17,CC1(C)Cc2ccccc2-c2nnc(SCC(=O)N3CCN(c4ccccc4)CC3)n21,0 (inactive)
18,O=C(Nc1nnc(-c2ccccc2Cl)o1)c1ccc(S(=O)(=O)N2CCCCCC2)cc1,1 (active)
19,Clc1ccccc1-c1nnc2sc(CCc3ccccc3)nn12,0 (inactive)
20,NC1=NC2(CCCCC2)n2c(nc3ccccc32)N1,0 (inactive)
21,Cc1cccc(NC(=S)NNC(=O)c2csc3c2CCC(C)C3)c1 (stereo not given),1 (active)
22,COc1cccc2sc(Nc3nc(-c4ccccn4)cs3)nc12,1 (active)
